According to PubChem BioAssay AID504332 (National Center for Advancing Translational Sciences (NCATS), 2011):
“And” between values parts separate entries of the source, which are not always exact repeats. Identical values can stand only once. In all, about 350,000 compounds went through this assay and about 31,000 (8.9%) were called active. Not shown: some 15% with an inconclusive outcome. The call rests on the fitted dose curve; in most records, active means well fitted inhibition curve with a large enough effect; inconclusive means small, poorly fitted or top-dose-only effect; inactive means no such curve, though single readings can be large or run the other way. The list comes from a sample in which actives are over-represented; it also holds similar structures and randomly drawn compounds. Entries that show only a call come without a potency. More than one record can exist for a structure, and the calls need not agree.

biological target: Histone-lysine N-methyltransferase EHMT2 (Homo sapiens) (UniProt Q96KQ7); assay: qHTS Assay for Inhibitors of Histone Lysine Methyltransferase G9a; settings: G9a H3K9 monomethylation, AlphaScreen, 2 h; series mostly up to 59 µM; further: nearly all actives have a fitted effect of over 75% in size
Procedure, shortened: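 Signal arises when biotinylated H3K9 peptide, once monomethylated, bridges streptavidin donor and antibody-captured acceptor beads. Enzyme at 20 nM was preincubated 15 min with test compounds; peptide 500 nM and SAM 20 uM then reacted for 2 h.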
Potency means the concentration at half of the fitted maximal effect.

Sequence of Histone-lysine N-methyltransferase EHMT2 (Homo sapiens) (Q96KQ7 913-1193 limits assumed): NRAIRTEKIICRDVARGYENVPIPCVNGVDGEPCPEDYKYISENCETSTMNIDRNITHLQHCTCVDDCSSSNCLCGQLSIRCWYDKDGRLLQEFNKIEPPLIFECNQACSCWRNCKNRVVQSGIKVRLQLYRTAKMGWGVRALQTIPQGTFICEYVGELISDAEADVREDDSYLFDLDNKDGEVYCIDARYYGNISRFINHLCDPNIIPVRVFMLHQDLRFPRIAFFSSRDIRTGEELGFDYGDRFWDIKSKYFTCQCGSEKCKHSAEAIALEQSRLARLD

| Compound | activity, negative = inhibition | Potency |
| --- | --- | --- |
| C=CCN1C(=O)C(Cc2ccc(OCC)cc2)SC1=Nc1ccc(C(=O)O)cc1 (stereo unspecified) | – | inactive |
| COc1ccc(OCC(=O)Nc2cc(C)c(Cl)cc2OC)c([N+](=O)[O-])c1 | – | inactive |
| COc1cccc(CCNC(=O)COc2cccc3c2OC(C)(C)C3)c1 | – | inactive |
| N#Cc1ccc(-c2cccs2)nc1SCc1ccc(Br)cc1 | – | inactive |
| O=C(c1ccc(Cl)nc1)N1CCN(S(=O)(=O)c2ccc3c(c2)OCCO3)CC1 | -21.6% [at 12.7 µM] (inactive) | – |
| O=C(COC(=O)c1cnccn1)Nc1ccc(Cl)cc1C(F)(F)F | -3.19% [at 0.501 µM] (inactive) | – |
| Cc1c(-c2nsc(NC(=O)c3cccc(Cl)c3)n2)nnn1-c1ccccc1C(F)(F)F | – | inactive |
| CC1CN(C(=O)N2CCC(C(=O)NCc3ccco3)CC2)c2cc(Cl)ccc2O1 (stereo unspecified) | – | inactive |
| Cc1ccnc(NC(=O)CCNS(=O)(=O)c2ccc(C)c(C)c2)c1 | – | inactive |
| CCc1ccc(NC(=O)CCS(=O)(=O)c2cc3c(cc2Cl)NC(=O)CO3)cc1 | – | inactive |
| COc1ccc(NC(=O)CSc2nc3ccccc3n2CC(=O)N2CCCCC2C)cc1 (stereo unspecified) | – | inactive |
| COc1ccc(CNC(=O)CSc2n[nH]c(N)n2)cc1OC | – | 79.4 µM (active) |
| O=C(O)C(c1ccccc1)N1C(=O)/C(=C\c2ccc(-c3cccc(Cl)c3)o2)SC1=S (stereo unspecified) | – | 39.8 µM (active) |
| CCN(CC(=O)NCc1ccc(Cl)cc1)C(=O)c1c(C)noc1C | -126% [at 12.7 µM] (inactive) | – |
| O=C(Nc1cccc([N+](=O)[O-])c1)N1CCc2ccccc2C1 | – | inactive |
| CCOC(=O)c1c(S(=O)(=O)N2CCC(C(=O)NCc3ccccc3OC)CC2)c(C)n(C)c1C | – | inactive |
| CC(C)NC(=O)C(=O)N/N=C/c1ccco1 | – | inactive |
| COc1ccc2[nH]c(C(=O)N/N=C/c3cc(OC)c(OC)c(OC)c3)cc2c1 | – | inactive |
| O=C(NNC(=O)c1ccc(Cl)cc1Cl)c1cccs1 | 1.93% [at 102 µM] (inactive) | – |
| Cc1cccn2c(=O)nc(SCC(=O)NCc3ccccc3Cl)nc12 | – | inactive |
| C=CCN1C(=O)C(O)(CC(=O)c2ccc(Cl)cc2)c2ccccc21 (stereo unspecified) | – | 44.7 µM (active) |
| COc1ccc(-c2nc(C)c(CCNC(=O)c3ccc(C(F)(F)F)cc3)s2)cc1OC | – | inactive |
| COc1cc(C)cc(CN2CCC(Cc3ccccc3)CC2)c1O | -9.7% [at 2.33 µM] (inactive) | – |
| O=C1CCCN1C(=O)COc1ccc([N+](=O)[O-])cc1 | – | inactive |

| Compound | activity, negative = inhibition | Potency |
| --- | --- | --- |
| COc1ccc(NC(=O)CCN2CCCC2)c(OC)c1 | – | inactive |
| CC1CCCN(S(=O)(=O)c2ccc3[nH]c(=O)cc(C(=O)NCCc4ccc(Cl)cc4)c3c2)C1 (stereo unspecified) | – | inactive |
| C=CCN1C(=O)C(Cc2cccc(Cl)c2)S/C1=N/N=C/c1ccco1 (stereo unspecified) | – | 10 µM (active) |
| COC(=O)c1scc(-c2ccccc2)c1S(=O)(=O)Nc1ccccc1 | – | inactive |
| O=C1C=C(c2ccc(Cl)cc2)C(=O)N1Nc1ccccc1 | – | 7.94 µM (active) |
| CSCCC(NC(=O)c1ccccc1)C(=O)N1CCN(Cc2ccc(Cl)cc2)CC1 (stereo unspecified) | 10.6% [at 0.501 µM] (inactive) | – |
| Cc1ccc(Cl)cc1N1CCN(C(=O)c2cnc3c(-c4ccc(F)cc4)c(C)nn3c2C)CC1 | – | inactive |
| COc1ccc(OC)c2[nH]c(=O)c(CCNC(=O)C(=O)c3c[nH]c4ccccc34)cc12 | – | 50.1 µM (active) |
| CCC(C(=O)Nc1ccc(C(C)C)cc1)c1ccccc1 (stereo unspecified) | – | inactive |
| CC1=C(C(=O)Nc2cc(C)ccn2)C(c2cnn(C)c2)C2=C(CC(c3ccccc3)CC2=O)N1 (stereo unspecified) | – | inactive |
| CC1(C)N=C(SCc2ccccc2Cl)c2ccccc2N1 | – | inactive |
| COc1ccccc1NC(=O)c1cc(C2CC2)nc2c1c(C)nn2-c1ccc(C)cc1 | – | inactive |
| CCCC1C(=O)N2C(N(C)C)=Nc3ccc(C)cc3N2C1=O (stereo unspecified) | – | 3.55 µM (active) |
| COc1ccc(/C=N/N=C2/C(=O)Nc3ccccc32)cc1O | – | inactive |
| CC(C)(C)c1ccc(Oc2ccc(N)cc2)cc1 | – | 50.1 µM (active) |
| COC(=O)c1ccccc1SC1CC(=O)N(c2cccc(C)c2)C1=O (stereo unspecified) | – | 44.7 µM (active) |
| O=C(OCC(=O)N1CCCC1)c1ccc(Cl)nc1 | – | inactive |
| CN1CCN(S(=O)(=O)c2ccc(N3CCN(c4ccccc4O)CC3)c([N+](=O)[O-])c2)CC1 | – | 39.8 µM (active) |
| COc1ccc(S(=O)(=O)N2CCN(CC(=O)NCC3(N4CCOCC4)CCCCC3)CC2)cc1 | -3.79% [at 12.7 µM] (inactive) | – |
| CCOC(=O)c1ccc(NC(=O)Cn2c(=O)cc(C)c3c(C)nn(-c4cccc(F)c4)c32)cc1 | – | inactive |
| O=C(O)[C@@H](S)[C@H](S)C(=O)O | – | 6.31 µM (active) |
| COc1cc(OC)cc(C(=O)OCC(=O)Nc2ccc(F)cc2F)c1 | – | inactive |
| O=C(c1c(F)cccc1Cl)N1CCN(S(=O)(=O)c2ccc3c(c2)OCCCO3)CC1 | – | inactive |
| S=c1[nH]nc2c3c4c(sc3ncn12)CCCC4 | – | 1.12 µM (active) |

| Compound | activity, negative = inhibition | Potency |
| --- | --- | --- |
| S=C(c1ccc(-c2ccccc2)o1)N1CCCCC1 | – | inactive |
| C=CCN(CC=C)CCOc1ccccc1[N+](=O)[O-] | – | 17.8 µM (active) |
| CCCc1cc(C(=O)Nc2ccc(Cl)cn2)cs1 | – | inactive |
| C=CCC1=C/C(=C\c2c(N)n3nc(CC(=O)N4CCOCC4)sc3nc2=O)C=C(OC)C1=O | -45.8% [at 102 µM] (inactive) | – |
| NC(=O)c1cc(S(=O)(=O)NCCCc2ccco2)cs1 | -8.74% [at 102 µM] (inactive) | – |
| CCN1CCN(Cc2c(O)ccc3oc(C)c(C(=O)Nc4ccc(C)cc4C)c23)CC1 | – | inactive |
| COc1ccccc1CNC(=O)CCn1c(=O)c2ccccc2n(CC(=O)Nc2ccc(Br)cc2F)c1=O | – | inactive |
| O=C(O)c1cc(S(=O)(=O)N(Cc2ccccc2)c2ccccc2)ccc1Cl | – | inactive |
| Cc1ccccc1-c1nnc(SCC(=O)NCc2ccc3c(c2)OCO3)n1C | -10.1% [at 12.7 µM] (inactive) | – |
| COCCCn1c(SCC(=O)NC2CCCC2)nnc1-c1ccccc1 | – | inactive |
| CCOC(=O)c1ccc(NC(=O)c2ncn(-c3ccccc3)n2)cc1 | – | inactive |
| COc1cc(OC)cc(-c2nnc(N(C)C(=O)c3ccncc3)s2)c1 | -3.36% [at 102 µM] (inactive) | – |
| O=C(NCc1ccco1)c1nn2cccnc2c1Cl | – | inactive |
| CCN1CCN(CCCNC(=O)c2cnn(-c3ccc(C)cc3C)c2C2CCN(C(=O)OC(C)(C)C)CC2)CC1 | – | inactive |
| Cc1cccc(N(Cc2ccccc2)C(=O)c2cc(S(=O)(=O)N3CCOCC3)ccc2F)c1 | – | inactive |
| O=C(CSc1nnc(Nc2ccccc2)s1)Nc1cccnc1Cl | – | inactive |
| COc1ccc(CCNC(=O)Cn2c(=O)n(-c3ccccc3)c(=O)c3c(C)c(C)sc32)cc1OC | – | inactive |
| COc1ccc(N(C)S(=O)(=O)c2ccc3c(c2)CC(C)N3C(=O)C2CC2)c(OC)c1 (stereo unspecified) | – | inactive |
| O=C(CSc1ccc(-c2ccc(F)cc2)nn1)Nc1ccc2c(c1)OCCO2 | – | inactive |
| O=c1cc(CO)oc(C(Nc2cccc(C(F)(F)F)c2)c2ccccn2)c1O (stereo unspecified) | – | 1.26 µM (active) |
| CC(=O)Nc1nc2ccccc2n1Cc1ccc(C)cc1 | 1.65% [at 102 µM] (inactive) | – |
| CC(C)c1c(O)nc(SCCOc2ccc(Cl)cc2)[nH]c1=O | 4.44% [at 102 µM] (inactive) | – |
| Cc1ccc(OCCSc2nc(-c3cccs3)nc3cc(=O)[nH]n23)cc1Cl | – | inactive |
| O=C(CN1C(=O)c2ccccc2C1=O)NCc1ccc(C(=O)O)cc1 | – | inactive |

| Compound | activity, negative = inhibition | Potency |
| --- | --- | --- |
| Clc1ccc(CSc2nncn3c2cc2occc23)cc1 | – | 12.6 µM (active) |
| CN(Cc1ccccc1)C(=O)CCS(=O)(=O)c1cc(Br)cc2c1N(C(=O)C1CC1)CC2 | – | inactive |
| COc1cc(OC)c(C(=O)OCC(=O)N2CC(=O)Nc3ccccc32)cc1OC | – | inactive |
| CC(C(=O)Nc1ccc(S(=O)(=O)N2CCCC2)cc1)N(C)Cc1ccc(F)cc1 (stereo unspecified) | 2.24% [at 2.33 µM] (inactive) | – |
| Cc1csc(=Nc2ccccc2)n1CCO | – | 28.2 µM (active) |
| COc1cccc(C(=O)OCc2cc(=O)oc3c(C)c(C)ccc23)c1OC | -5.18% [at 102 µM] (inactive) | – |
| CC(C)n1c(SCC(=O)Nc2ccccc2N2CCCCC2)nc2c1c(=O)n(C)c(=O)n2C | – | inactive |
| CCOCc1c(C(=O)N2CCN(Cc3ccc(Br)s3)CC2)oc2ccccc12 | 16.1% [at 2.33 µM] (inactive) | – |
| O=C(O)C1CCCN1S(=O)(=O)c1ccc2c(c1)CCC2 (stereo unspecified) | – | 56.2 µM (active) |
| Cc1ccc(C(c2nnnn2C(C)(C)C)N2CCc3ccccc3C2)cc1 (stereo unspecified) | – | inactive |
| S=C(NN=C1CCN(Cc2ccccc2)CC1)NC1CCCCC1 | – | 50.1 µM (active) |
| COC(=O)c1ccc(C2C(C(=O)Nc3ccccc3)=C(C)Nc3nc4ccccc4n32)cc1 (stereo unspecified) | – | inactive |
| O=S(=O)(NCC(c1ccco1)N1CCOCC1)c1cc(F)ccc1F (stereo unspecified) | – | inactive |
| CC1=CC(C)(C)NC(=S)N1c1ccccc1 | – | inactive |
| CC(OC(=O)c1ccc(-n2cnnn2)cc1)C(=O)NCc1ccccc1 (stereo unspecified) | -1.43% [at 102 µM] (inactive) | – |
| Clc1ccc(CN2CCCCCC2)cc1Cl | – | 22.4 µM (active) |
| CCN(CC)CCCNC(=O)c1cc2c(=O)[nH]c3ccc(C)cc3c2s1 | – | inactive |
| O=C(Nc1ccc2c(c1)OCO2)c1ccc(N2C(=O)c3ccccc3C2=O)cc1 | – | inactive |
| CCOc1ncccc1C(=O)NNC(=O)c1cccc(S(=O)(=O)Nc2ccccc2OC)c1 | – | inactive |
| Cc1ccc(NC(=O)c2cccc(N(C)C)c2)cc1NC(=O)c1ccc(O)cc1 | – | inactive and 14.1 µM (active) |
| NC(=O)c1ccc(CN2CCC(Cc3ccccc3)CC2)cc1 | – | inactive |
| Cc1cc(NCc2ccco2)n2c(nc3ccccc32)c1C#N | – | inactive |
| COc1ccc(N2CCN(C(=O)CSCc3nc(-c4ccccc4Cl)oc3C)CC2)cc1 | – | inactive |
| CCOC(=O)N1CCN(CC(=O)Nc2ccc(F)cc2)CC1 | – | inactive |
